In the supplement of paper PMC6411743:
± gives the standard deviation of the averaged measurements. About 5,400 targets were measured; listed, in parts, are those with the largest changes and a random draw of the rest.

Target: T1, NUFIP2 (UniProt Q7Z417)
T1 sequence (whole entry): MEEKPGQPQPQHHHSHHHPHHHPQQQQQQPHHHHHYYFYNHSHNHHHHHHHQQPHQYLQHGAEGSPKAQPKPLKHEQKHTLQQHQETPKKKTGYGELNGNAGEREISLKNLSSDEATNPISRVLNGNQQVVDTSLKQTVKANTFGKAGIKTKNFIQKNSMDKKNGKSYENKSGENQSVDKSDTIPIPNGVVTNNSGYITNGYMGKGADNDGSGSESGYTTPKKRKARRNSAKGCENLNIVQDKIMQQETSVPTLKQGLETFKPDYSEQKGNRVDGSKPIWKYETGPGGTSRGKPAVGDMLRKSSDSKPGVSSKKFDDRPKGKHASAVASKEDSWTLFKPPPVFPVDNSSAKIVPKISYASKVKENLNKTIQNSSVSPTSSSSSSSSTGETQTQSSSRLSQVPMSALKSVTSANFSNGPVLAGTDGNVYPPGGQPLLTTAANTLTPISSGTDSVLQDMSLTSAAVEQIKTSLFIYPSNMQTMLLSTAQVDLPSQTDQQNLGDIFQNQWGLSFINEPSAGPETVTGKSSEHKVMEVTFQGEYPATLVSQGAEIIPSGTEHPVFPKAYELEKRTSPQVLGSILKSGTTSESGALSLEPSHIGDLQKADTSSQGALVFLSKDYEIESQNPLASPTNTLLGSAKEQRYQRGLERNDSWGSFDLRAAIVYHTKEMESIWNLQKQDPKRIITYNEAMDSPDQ
Assay: NP40-soluble protein abundance relative to vehicle (solubility fold change) (ratio); higher = more soluble protein in presence of GTP
Procedure: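 Solubility proteome profiling in Jurkat crude lysate. Lysate was treated with Mg-GTP (0.1-10 mM) for 10 min at room temperature and 3 min at 37 °C, then solubilised with 0.8% NP40 and benzonase, followed by ultracentrifugation. Proteins were quantified by TMT10 LC-MS/MS; the value is the NP40-soluble abundance relative to the NP40-processed vehicle, from 3 independent experiments.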

With `Nc1nc2c(ncn2[C@@H]2O[C@H](COP(=O)(O)OP(=O)(O)OP(=O)(O)O)[C@@H](O)[C@H]2O)c(=O)[nH]1` [guanosine triphosphate] as the compound, how does the NP40-soluble protein abundance (concentration: 0.1mM) read?
Its NP40-soluble protein abundance is 0.964 ± 0.079.

And the NP40-soluble protein abundance (concentration: 0.5mM)?
The NP40-soluble protein abundance was 0.977 ± 0.14.

What about the NP40-soluble protein abundance (concentration: 1mM) of the same compound?
Its NP40-soluble protein abundance is 1.06 ± 0.12.

And the NP40-soluble protein abundance (concentration: 2mM)?
The NP40-soluble protein abundance was 1.07 ± 0.15.

What about the NP40-soluble protein abundance (concentration: 4mM) of the same compound?
Its NP40-soluble protein abundance is 1.17 ± 0.15.

And the NP40-soluble protein abundance (concentration: 6mM)?
The NP40-soluble protein abundance was 1.21 ± 0.15.

And the NP40-soluble protein abundance (concentration: 8mM)?
Its NP40-soluble protein abundance is 1.28 ± 0.089.

What about the NP40-soluble protein abundance (concentration: 10mM) of the same compound?
The NP40-soluble protein abundance was 1.34 ± 0.13.
